In PubChem BioAssay (NCI):
About 83,000 compounds went through this panel and 20% of them were active in at least one assay; those are over-represented in the sample as a whole.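 Cells were grown in 96-well plates and exposed to the test compound at a single concentration for 48 hours; results are reported as percent growth, with values below 10 considered active.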 Values without a mark were called inactive. Activity calls are given as the source filed them.

What was measured:
Assay in all cases: NCI-60 one-dose screen, 48 h (100 = growth as untreated, 0 = no growth, -100 = all killed)
Settings in all cases: 10 µM unless noted
[1] = test system: T-47D breast
[2] = test system: BT-549 breast
[3] = test system: MDA-MB-435 melanoma
[4] = test system: SW-620 colon
[5] = test system: MCF7 breast
[6] = test system: HCT-116 colon
[7] = test system: HCC-2998 colon
[8] = test system: KM12 colon

SMILES | growth [1] | growth [2] | growth [3] | growth [4] | growth [5] | growth [6] | growth [7] | growth [8]
Cc1cc2c3ccc(C)[n+](C)c3ccc2n1C | 74.5% | 16.8% | 52% | 15.1% | 57% | 29.4% | 22.2% | 5.81% (active)
CCC(=O)Oc1c(C)cc(O)c2ccccc12 | 79.5% | 82.1% | 95.7% | 103% | 93.3% | 70% | 106% | 88.6%
CCCCCCCCCCC(=O)CCCCCCCCCC | 92.3% | 95.3% | 106% | 104% | 101% | 94.9% | 94.4% | 104%
CCOC(=O)/C(C#N)=C\c1c[nH]c2ccccc12 | 86.5% | 129% | 113% | 115% | 77% | 100% | 108% | 109%
COc1cc(N)c2ncccc2c1Cl | 101% | 87.5% | 111% | 109% | 104% | 95.3% | 106% | 117%
CC1(C)OC(=O)CC1=O | 82% | 98.1% | 104% | 100% | 99.3% | 103% | 100% | 102%
Cc1cc(C(=O)NN)c(C#N)c(=O)[nH]1 | 96.3% | 109% | 119% | 102% | 93% | 100% | 112% | 122%
COc1ccc(C2CC(c3ccccc3)=Nc3ccccc3S2)cc1 (centres undefined) | 84.1% | 91.6% | 98.8% | 98.4% | 78.7% | 88.7% | 111% | 87.4%
C=C1C(=O)C2CCN1CC2 | 98% | 96.9% | 93.7% | 67.2% | 94.3% | 56.4% | 106% | 102%
O=C(O)CC1=CCCCC1 | 109% | 96.1% | 101% | 98.2% | 96.7% | 104% | 94.3% | 98%
OCC(O)COc1ccc(Cl)cc1Cl (centres undefined) | 81.5% | 101% | 103% | 114% | 95.6% | 93% | 98.3% | 106%
CC(=O)c1cccc(NS(=O)(=O)c2ccc(C)cc2)c1 | 67.7% | 74.8% | -21.4% (active) | 43.3% | 39.8% | 60.2% | 65.4% | 34.2%
O=S(Cc1ccccc1)/C(=C/NC(=S)Nc1ccccc1)c1ccccc1 (centres undefined) | 90.2% | 97.6% | 104% | 104% | 102% | 91.1% | 102% | 99%
CN1CCN(C(=S)S)CC1 | 93% | 108% | 109% | 114% | 99.3% | 107% | 107% | 107%
CCc1ccccc1C(=O)N(CC)CC | 92.8% | 102% | 104% | 105% | 91% | 92.9% | 104% | 103%
C1Cc2onc(-c3noc4c3CCC4)c2C1 | 108% | 114% | 113% | 123% | 99.2% | 108% | 115% | 106%
CCOc1ccncc1[N+](=O)[O-] | 104% | 111% | 107% | 101% | 100% | 108% | 106% | 101%
c1ccc2c(NCCCN3CCN(CCCNc4c5ccccc5nc5ccccc45)CC3)c3ccccc3nc2c1 | -7.72% [100 µM] (active) | -61.4% [100 µM] (active) | -88.4% [100 µM] (active) | -22.7% [100 µM] (active) | -56.5% [100 µM] (active) | -49.6% [100 µM] (active) | -76.6% [100 µM] (active) | -14.9% [100 µM] (active)
Cc1ccc(N)c(S(=O)(=O)O)c1 | 101% | 104% | 117% | 101% | 98.9% | 98.1% | 95.7% | 101%
O=C(Nc1ccccc1)c1ccco1 | 103% | 98.1% | 109% | 104% | 95.5% | 92.3% | 84% | 117%
COCC(N)=O | 98.4% | 93.2% | 105% | 99.7% | 102% | 99% | 110% | 98.9%
Nc1ccn(C2CC(N)C(CO)O2)c(=O)n1 (centres undefined) | 81.1% | 71.8% | 83.6% | 88.8% | 66.5% | 63.6% | 74.8% | 97.4%
C=C(OC(C)=O)c1ccccc1 | 89.5% | 107% | 107% | 97.4% | 97.1% | 98% | 110% | 102%
NNc1ncnc2nc[nH]c12 | 62.2% | 85% | 51.3% | 41.6% | 33% | 24% | 78% | 46%

SMILES | growth [1] | growth [2] | growth [3] | growth [4] | growth [5] | growth [6] | growth [7] | growth [8]
CC(C)N(C(=O)c1ccccc1)C(C)C | 99.5% | 106% | 107% | 104% | 97.8% | 104% | 98.3% | 111%
CCCCNc1ccc(-c2ccc(NCCCC)cc2)cc1 | 45.9% | 31.1% | 40.8% | 78.6% | 34.3% | 55.3% | 94.7% | 56.9%
CC(=O)C1C(=O)C(=O)N(c2ccc(Cl)c(Cl)c2)C1=O (centres undefined) | 93.2% | 97.5% | 103% | 108% | 89.1% | 91.3% | 101% | 103%
S=CN1CCCCC1 | 103% | 105% | 103% | 105% | 96.3% | 102% | 103% | 98.8%
Cc1cc(=O)n(Nc2ccccc2)c(O)c1C#N | 92% | 107% | 108% | 98.6% | 98.4% | 101% | 112% | 92.9%
CCCCn1cnc2c(=O)[nH]cnc21 | 97.8% | 105% | 100% | 117% | 98.2% | 107% | 117% | 132%
O=C(O)c1cc(I)ccc1O | 112% | 85.9% | 100% | 116% | 95.7% | 111% | 95.1% | 108%
CC(C)(C)NCCC(O)c1cc(C(F)(F)F)nc2c(C(F)(F)F)cccc12 (centres undefined) | 86.8% | 86.5% | 82.3% | 89.6% | 92.6% | 56.8% |  | 58.7%
Cn1c(=O)c2nc3c(=O)n(C)c(=O)n(C)c3nc2n(C)c1=O | 91.1% | 100% | 112% | 99.8% | 93.8% | 92.1% |  | 109%
Cc1cc(CO)c(O)c(CO)c1 | 96.4% | 94.7% | 106% | 99.9% |  | 98.2% | 96.8% | 107%
Cn1/c(=N\N=C\c2ccccc2OCCO)sc2ccccc21 | 79.3% | 102% | 107% | 109% |  | 98.8% | 110% | 92.2%
O=c1n(CC2CO2)c(=O)n(CC2CO2)n1CC1CO1 (centres undefined) | 52.4% | 54.4% | 90.4% | 66.3% | 31% | 57.7% | 75.2% | 84.4%
Oc1ccc2ccccc2c1CN1CCOCC1 | 104% | 103% | 112% | 113% | 106% | 103% | 105% | 114%
Cc1c(Cl)cccc1NC(=S)NC(=O)c1ccccc1 | 64.8% | 115% | 101% | 106% | 53.3% | 106% |  | 89.6%
O=C(c1ccccc1)c1ccc(-c2ccc(O)cc2)cc1 | 50.6% | 52.3% | 9.71% (active) | 45.4% | 23.3% | 59.4% |  | 35.2%
Clc1cccc(Cl)c1CSc1nc2ccccc2n2cccc12 | 25.1% | 98.7% | 66.8% | 97% |  | 86.9% | 109% | 84.4%
O=C(N/N=C\c1ccc(Cl)cc1Cl)c1ccncc1 | 96.6% | 65.7% | 105% | 111% | 87.2% | 101% |  | 112%
CC(CO)(CO)C(=O)O | 95.5% | 109% | 105% | 104% |  | 102% | 94.6% | 106%
Cc1ccc[n+](CCC(N)=O)c1 | 91.7% | 110% | 101% | 96.7% | 94.3% | 115% | 93.1% | 91.1%
CC(=O)/C(C)=N\OC(=O)Nc1ccccc1 | 94.4% | 101% | 103% | 107% |  | 102% | 94.7% | 101%
COc1cccc(N=CNc2cccc(OC)c2)c1 | 92% | 101% | 102% | 98.5% |  | 92.2% | 98.9% | 
NC(=S)N/N=C/c1ccc(OC(=O)COc2ccc(Cl)cc2)cn1 | 33.9% | 55% | 59.1% | 46.3% | 23.6% | 39.7% |  | 64.8%
CCCCCCCCNC(=O)C(C)C | 95.2% | 107% | 102% | 93.4% |  | 92.7% | 115% | 102%
Nc1ccn(C2OC(CO)C(O)C2F)c(=O)n1 (centres undefined) | 94.1% | 93.9% | 78.4% | 67.7% |  | 49.2% | 49.7% | 89.6%
